Results from PubChem BioAssay (Tox21).
Calls of active or inactive are those of the source. Entries that show only a call come without a potency. The call rests on the fitted dose curve.

molecular target: Gonadotropin-releasing hormone receptor (Homo sapiens) (UniProt P30968); test: Human gonadotropin-releasing hormone receptor (GnRHR) small molecule agonists, calcium flux assay in GnRHR-HEK293 cells (AID 1920063); conditions: calcium flux fluorescence, agonist mode; series mostly up to 57.6 µM; further: nearly all actives have a fitted effect of over 35% in size
Outline: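 Compounds dissolved in DMSO are pin-transferred onto dye-loaded GnRHR-HEK293 cells, which were seeded 18 h before at 37 C/5% CO2. Calcium signal is read as fluorescence intensity at 1 s intervals for 3 min.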
Potency means the concentration at half of the fitted maximal effect.

Sequence of Gonadotropin-releasing hormone receptor (Homo sapiens) (P30968 whole entry, looked up): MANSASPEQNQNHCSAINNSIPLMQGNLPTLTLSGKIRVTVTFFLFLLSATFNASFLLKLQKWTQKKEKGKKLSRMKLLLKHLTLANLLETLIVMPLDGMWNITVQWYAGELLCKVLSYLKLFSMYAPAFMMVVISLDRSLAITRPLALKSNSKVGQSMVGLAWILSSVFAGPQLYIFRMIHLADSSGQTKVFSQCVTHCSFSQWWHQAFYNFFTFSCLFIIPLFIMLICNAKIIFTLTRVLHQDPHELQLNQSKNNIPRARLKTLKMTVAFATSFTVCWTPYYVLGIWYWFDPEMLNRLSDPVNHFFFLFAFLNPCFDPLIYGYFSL

Which Potency does the source give for `CCCN1CCC[C@@H]2Cc3[nH]ncc3C[C@H]21` here?
The Potency was “inactive”.

Which Potency does the source give for `C=CC[C@]1(O)CC[C@H]2[C@@H]3CCC4=CC(=O)CCC4=C3C=C[C@@]21C` here?
The Potency was “inactive”.

`NP(N)(=O)NC(=O)c1ccc(F)cc1` was tested. Which Potency did it give?
Its Potency is “inactive”.

With `COc1ccc(C(=O)c2c(C)n(CCN3CCOCC3)c3ccccc23)cc1` as the compound, how does the Potency read?
The Potency was “inactive”.

With `CCOC(=O)COc1ccc(Cl)cc1Cl` as the compound, how does the Potency read?
The Potency was “inactive”.

Which Potency does the source give for `CCOc1cccc(C2(N3CCN(c4ccccc4)CC3)CCC(C)CC2)c1` (stereo not given) here?
Its Potency is “inactive”.

With `COP(=O)(OC)Oc1ccc([N+](=O)[O-])cc1` as the compound, how does the Potency read?
The Potency was “inactive”.

With `COC(=O)N(C(=O)N1COC2(C(=O)OC)Cc3cc(Cl)ccc3C2=N1)c1ccc(OC(F)(F)F)cc1` (stereo not given) as the compound, how does the Potency read?
Its Potency is “inactive”.

With `COc1cc(Cl)c(OC)cc1Cl` as the compound, how does the Potency read?
Its Potency is “inactive”.

How did the Potency turn out when `CC(Cc1ccccc1)NCCn1cnc2c1c(=O)n(C)c(=O)n2C` (stereo not given) was run?
Its Potency is “inactive”.

How did the Potency turn out when `Cc1cccc(OP(=O)(Oc2cccc(C)c2)Oc2cccc(C)c2)c1` was run?
The Potency was “inactive”.

With `OP(O)c1ccccc1` as the compound, how does the Potency read?
Its Potency is “inactive”.

Which Potency does the source give for `Oc1ccc2ccc3cccc4ccc1c2c34` here?
The Potency was “inactive”.

How did the Potency turn out when `ClCc1cccc(Cl)c1` was run?
The Potency was “inactive”.

For `COP(=S)(OC)Oc1c(Cl)cc(C)cc1Cl`, which Potency is on record?
Its Potency is “inactive”.

For `CCOP(=S)(OCC)SCS(=O)(=O)CC`, which Potency is on record?
The Potency was “inactive”.

`CCN1CCC2(CC1)COc1cc3c(cc12)N(C(=O)c1ccc(-c2ccc(-c4nnc(C)o4)cc2C)cc1)CC3` was tested. Which Potency did it give?
Its Potency is “inactive”.

`CN(C)CCc1c[nH]c2cccc(O)c12` was tested. Which Potency did it give?
Its Potency is “inactive”.

How did the Potency turn out when `COP(N)(=S)Oc1ccccc1C(=O)OC(C)C` (stereo not given) was run?
Its Potency is “inactive”.

With `N#Cc1c(-c2ccc(Cl)cc2)[nH]c(C(F)(F)F)c1Br` as the compound, how does the Potency read?
Its Potency is “inactive”.

`CNP(=O)(OC)Oc1ccc(C(C)(C)C)cc1Cl` (stereo not given) was tested. Which Potency did it give?
The Potency was “inactive”.

`Cc1cccc2sc3nncn3c12` was tested. Which Potency did it give?
Its Potency is “inactive”.

With `CC1(C)CN=C(NN=C(/C=C/c2ccc(C(F)(F)F)cc2)/C=C/c2ccc(C(F)(F)F)cc2)NC1` as the compound, how does the Potency read?
The Potency was “inactive”.

For `COc1cc(CC(C)N)c(OC)cc1Br` (stereo not given), which Potency is on record?
The Potency was “inactive”.

`O=C(CCl)C(Cl)Cl` was tested. Which Potency did it give?
The Potency was “inactive”.

Which Potency does the source give for `CCC1(c2ccccc2)C(=O)NC(=O)NC1=O` here?
Its Potency is “inactive”.

Which Potency does the source give for `O=c1[nH]c(Cl)c(Cl)cc1Cl` here?
The Potency was “inactive”.

For `CC(=O)[O][Sn]([c]1ccccc1)([c]1ccccc1)[c]1ccccc1`, which Potency is on record?
Its Potency is 17.4 µM (active).

How did the Potency turn out when `C=C(Cl)CSC(=S)N(CC)CC` was run?
Its Potency is “inactive”.

How did the Potency turn out when `ClC(Cl)C(Cl)Cl` was run?
Its Potency is “inactive”.

With `CC(=O)CCc1ccc2c(c1)OCO2` as the compound, how does the Potency read?
The Potency was “inactive”.

`CN(C)C(=O)Nc1cccc(OC(=O)NC(C)(C)C)c1` was tested. Which Potency did it give?
Its Potency is “inactive”.

Which Potency does the source give for `CNC(=O)Oc1ccc(N(C)C)c(C)c1` here?
The Potency was “inactive”.

Which Potency does the source give for `COP(=O)(OC)O/C(=C\Cl)c1cc(Cl)c(Cl)cc1Cl` here?
Its Potency is “inactive”.

Which Potency does the source give for `CC(C)(C)c1ccc(OP(=O)(Oc2ccccc2)Oc2ccccc2)cc1` here?
Its Potency is “inactive”.

For `CC[C@H]1C[C@H]2[C@@H]3CCC4=CC(=O)CC[C@@H]4[C@H]3CC[C@]2(C)[C@H]1O`, which Potency is on record?
The Potency was “inactive”.

How did the Potency turn out when `COC(=O)C(C)N(C(=O)c1ccco1)c1c(C)cccc1C` (stereo not given) was run?
Its Potency is “inactive”.

`C#CC1(O)CCCCC1` was tested. Which Potency did it give?
Its Potency is “inactive”.

How did the Potency turn out when `CSc1ccc(C(=O)C(C)(C)N2CCOCC2)cc1` was run?
Its Potency is “inactive”.

How did the Potency turn out when `CCCCc1c(C)nc(NCC)nc1OS(=O)(=O)N(C)C` was run?
The Potency was “inactive”.
